From PubChem BioAssay (NCATS)
Records with an inconclusive call do not appear. Where a call stands in place of a potency, no number is given. Active and inactive are the calls of the source. Unless noted, calls follow the shape of the full dose curve.

Columns and labels:
[1] = qHTS for Inhibitors of the Functional Ribonucleoprotein Complex (vRNP) of Lassa (LASV) Arenavirus: LASV Primary Screen - GLuc reporter signal (AID 1347082; calls by dose curve; tested in HEK293 reporter line; also: nearly all actives have a fitted effect of over 60% in size; also: potency is read from the fitted curve at half-maximal effect)
[2] = qHTS for Inhibitors of the Functional Ribonucleoprotein Complex (vRNP) of Lassa (LASV) Arenavirus: Viability assay - alamar blue signal for LASV Primary Screen (AID 1347083; calls by dose curve; tested in HEK293 reporter line; also: nearly all actives have a fitted effect of over 80% in size; also: potency is read from the fitted curve at half-maximal effect)
[3] = target: Nucleoprotein (Lymphocytic choriomeningitis virus (strain Armstrong)) (UniProt P09992); assay: qHTS for Inhibitors of the Functional Ribonucleoprotein Complex (vRNP) of Lymphocytic Choriomeningitis Arenaviruses (LCMV): LCMV Primary Screen - GLuc reporter signal (AID 1347086); also: nearly all actives have a fitted effect of over 70% in size; also: potency is read from the fitted curve at half-maximal effect
Sequence of Nucleoprotein (Lymphocytic choriomeningitis virus (strain Armstrong)) (P09992 whole entry, looked up): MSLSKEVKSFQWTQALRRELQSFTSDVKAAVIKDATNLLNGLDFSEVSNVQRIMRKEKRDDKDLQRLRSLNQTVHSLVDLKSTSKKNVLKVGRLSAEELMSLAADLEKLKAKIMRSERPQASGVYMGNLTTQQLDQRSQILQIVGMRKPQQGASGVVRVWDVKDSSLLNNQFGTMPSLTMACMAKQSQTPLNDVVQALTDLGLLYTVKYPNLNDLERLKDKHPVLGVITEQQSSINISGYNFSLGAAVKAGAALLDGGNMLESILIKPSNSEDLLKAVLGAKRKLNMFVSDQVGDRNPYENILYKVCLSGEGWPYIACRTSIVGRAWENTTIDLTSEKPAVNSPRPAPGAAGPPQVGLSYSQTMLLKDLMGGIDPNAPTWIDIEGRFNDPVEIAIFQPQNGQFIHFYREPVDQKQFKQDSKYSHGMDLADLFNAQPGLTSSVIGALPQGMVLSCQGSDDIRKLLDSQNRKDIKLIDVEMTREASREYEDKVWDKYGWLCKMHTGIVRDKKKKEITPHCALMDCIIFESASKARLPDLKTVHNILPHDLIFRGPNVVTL

[4] = Primary qHTS to identify inhibitors of SARS-CoV-2 cell entry (AID 1645846); details: activity change, negative = inhibition: at 57.1 µM (top of the series) unless noted; also: nearly all actives have a fitted effect of over 45% in size; also: potency is read from the fitted curve at half-maximal effect
In short: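 Inhibition of spike-mediated entry was scored in human ACE2-transfected Expi293F cells. Particles were MLV-pseudotyped with Wuhan-Hu-1 S carrying a 19-aa C-terminal deletion; signal was luciferase after two days, scaled between spike PP and fusion-protein-free PP.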

[5] = Cytotoxicity counterscreen for inhibitors of SARS-CoV-2 cell entry (AID 1645845); also: nearly all actives have a fitted effect of over 50% in size
In short: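 Counterscreen run in the same HEK293-ACE2 line as the pseudotyped-particle entry assay, without particles. Viability after 48 h at 37 C was read as ATP luminescence, scaled between cell-containing and cell-free wells.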

[6] = Validation screen for inhibitors of Lassa infection (AID 463096)
[7] = Inducers of the Endoplasmic Reticulum Stress Response (ERSR) in human glioma: Validation (AID 504836; active = well fitted curve in the direction sought with a large enough effect; an effect the other way counts as inactive or inconclusive)
In short: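 Stably transfected U87-MG glioma cells carrying a GRP78-based luciferase sensor; 16 h compound incubation. Luminescence end-point read 10 min after Bright-Glo addition at room temperature.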

[8] = target: Alpha-galactosidase (Coffea arabica) (UniProt Q42656); assay: Counterscreen for Glucocerebrosidase Inhibitors: qHTS Assay for Coffee Bean alpha-Galactosidase at pH 4.5 (AID 957; active = well fitted curve in the direction sought with a large enough effect; an effect the other way counts as inactive or inconclusive)
Sequence of Alpha-galactosidase (Coffea arabica) (Q42656 whole entry, looked up): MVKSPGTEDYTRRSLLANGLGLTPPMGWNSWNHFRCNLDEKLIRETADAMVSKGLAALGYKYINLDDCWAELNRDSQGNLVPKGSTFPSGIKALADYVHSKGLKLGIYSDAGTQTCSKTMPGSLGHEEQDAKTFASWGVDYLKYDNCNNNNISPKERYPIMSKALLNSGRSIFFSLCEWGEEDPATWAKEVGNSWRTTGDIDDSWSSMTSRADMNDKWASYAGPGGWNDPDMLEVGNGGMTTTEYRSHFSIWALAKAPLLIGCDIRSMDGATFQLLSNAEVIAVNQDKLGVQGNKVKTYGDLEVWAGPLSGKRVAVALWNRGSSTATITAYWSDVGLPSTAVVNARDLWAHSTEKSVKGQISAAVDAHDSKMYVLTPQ
In short: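 Fluorogenic read-out: 4-methylumbelliferone at Ex 365/Em 440 nm after NaOH/glycine stop (pH 10). Enzyme 2 nM, 4-MU-alpha-galactoside 80 uM, citrate buffer pH 4.5, 20 min RT; normalized to no-enzyme and enzyme controls.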

[9] = target: Alpha-galactosidase (Coffea arabica) (UniProt Q42656); assay: Counterscreen for Glucocerebrosidase Inhibitors: qHTS Assay for Coffee Bean alpha-Galactosidase at pH 5.9 (AID 998; active = well fitted curve in the direction sought with a large enough effect; an effect the other way counts as inactive or inconclusive)
In short: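 Enzyme 2 nM + cpd (0.7 nM–77 uM titration) + 4-MU-alpha-Gal 80 uM, pH 5.9 citrate/Tween-20, RT 20 min, NaOH/glycine stop pH 10, fluor 365/440. Normalized to no-enzyme and full-activity controls; Hill-fit AC50.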

[10] = qHTS profiling of the MIPE4 collection as inhibitors of Plasmodium falciparum (3D7) proliferation (AID 743344; call rule not given here); details: P. falciparum 3D7 in erythrocytes, SYBR Green DNA fluorescence, 72 h; at 28.5 µM (top of the series) unless noted
In short: (§1)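 Parasite DNA was quantified by SYBR Green I fluorescence (ex 485, em 535 nm) after overnight lysis in saponin/Triton buffer at room temperature. Cultures at 0.3% parasitemia and 2.5% hematocrit were first exposed to compound for 72 h at 37 C; signals were normalised to artemisinin (0.29 uM) and vehicle wells.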

[11] = qHTS profiling of the MIPE4 collection as inhibitors of Plasmodium falciparum (DD2) proliferation (AID 743345; call rule not given here); details: P. falciparum Dd2 in erythrocytes, SYBR Green DNA, 72 h; at 28.5 µM (top of the series) unless noted
In short: as §1

[12] = qHTS profiling of the MIPE4 collection as inhibitors of Plasmodium falciparum (DD2) proliferation (Rep 2) (AID 743346; call rule not given here); details: P. falciparum Dd2 in erythrocytes, SYBR Green DNA, 72 h; at 28.5 µM (top of the series) unless noted
In short: as §1

[13] = qHTS profiling of the MIPE4 collection as inhibitors of Plasmodium falciparum (HB3) proliferation (AID 743347; call rule not given here); details: P. falciparum HB3 in erythrocytes, SYBR Green DNA, 72 h; at 28.5 µM (top of the series) unless noted
In short: as §1

[14] = Confirmatory qHTS to identify inhibitors of SARS-CoV-2 cell entry (AID 1645844); also: potency is read from the fitted curve at half-maximal effect; nearly all actives have a fitted effect of over 45% in size
In short: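 HEK293-ACE2, overnight seeding; cpd 1 h, 37C/5% CO2; + SARS-CoV-2-S MLV PP (Wuhan-Hu-1, ΔC19); 48 h; Bright-Glo luminescence. Data normalised to S PP and bald PP wells.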

[15] = VSVG counterscreen qHTS to identify inhibitors of SARS-CoV-2 cell entry (AID 1645847); also: potency is read from the fitted curve at half-maximal effect; nearly all actives have a fitted effect of over 65% in size
In short: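 Luminescence from a luciferase reporter, normalised to bald particle and VSV-G pseudotyped particle wells, is the read-out. Cells are HEK293 expressing human ACE2, exposed to compound 1 h before a 48 h particle infection at 37 °C.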

[16] = qHTS for Inhibitors of the Functional Ribonucleoprotein Complex (vRNP) of Lymphocytic Choriomeningitis Arenaviruses (LCMV): Viability assay - alamar blue signal for LCMV Primary Screen (AID 1347085; calls by dose curve; tested in HEK293 reporter line; also: nearly all actives have a fitted effect of over 80% in size)

## COc1cc(C(=O)N2CCC(N3CCN(C)CC3)CC2)ccc1Nc1ncc2c(n1)N(C)c1ccccc1C(=O)N2C
[1]
  Potency: inactive
[2]
  Potency: 17.2 µM (active)
[3]
  Potency: 10.9 µM (active)
[4]
  Potency: 31.6 µM (active)

## COc1cc(Nc2ncc(F)c(Nc3ccc4c(n3)N(COP(=O)(O)O)C(=O)C(C)(C)O4)n2)cc(OC)c1OC
[1]
  Potency: inactive
[2]
  Potency: 2.43 µM (active)
[5]
  Potency: inactive
[4]
  Potency: inactive

## O=C1c2c(O)cc(O)cc2OC(c2ccc(O)c(O)c2)C1O (stereo unspecified)
[6]
  Potency: inactive
[7]
  outcome: inactive
[1]
  Potency: inactive
[2]
  Potency: inactive
[5]
  Potency: inactive
[4]
  activity change, negative = inhibition: 4.53%

## Cn1cc(C[C@@H](N)C(=O)O)c2ccccc21
[1]
  Potency: inactive
[2]
  Potency: inactive
[5]
  outcome: inactive [at 11.3 µM]
[4]
  activity change, negative = inhibition: -6.52% [at 11.3 µM]

## O=C(O)CCCCCC(=O)NN=C1CCCC1
[1]
  Potency: inactive
[2]
  Potency: inactive
[5]
  Potency: inactive
[4]
  activity change, negative = inhibition: -16.8%

## O=c1[nH]c2cc(Cl)c(Cl)cc2[nH]c1=O
[8]
  outcome: inactive
[9]
  outcome: inactive
[6]
  Potency: inactive
[7]
  outcome: inactive
[1]
  Potency: inactive
[2]
  Potency: inactive
[3]
  Potency: inactive

## O=C(Nc1ccc(Oc2ccnc3[nH]ccc23)c(F)c1)c1cccn(-c2ccc(F)cc2)c1=O
[1]
  Potency: inactive
[2]
  Potency: inactive
[5]
  Potency: inactive
[4]
  activity change, negative = inhibition: -21.9%

## NC1=N[C@H]2[C@H](CS[C@H]2CCCCC(=O)O)N1
[10]
  parasite growth, % of DMSO control: 88.8% [at 9.64 µM]
[11]
  parasite growth remaining, % of DMSO control (lower = more inhibition): 94.1% [at 9.64 µM]
[12]
  parasite growth, % of control (lower = inhibition): 82% [at 9.64 µM]
[13]
  growth, % of control: 44.4% [at 9.64 µM]
[1]
  Potency: inactive
[2]
  Potency: inactive
[3]
  Potency: inactive
[4]
  activity change, negative = inhibition: -19.4% [at 27.1 µM]

## CN1CCc2c(c3ccccc3n2Cc2ccc(C(=O)NO)cc2)C1
[1]
  Potency: inactive
[2]
  Potency: 21.7 µM (active)
[4]
  activity change, negative = inhibition: -18.9%

## O=C1c2ccccc2-c2n[nH]c3cccc1c23
[8]
  outcome: inactive
[9]
  outcome: inactive
[1]
  Potency: inactive
[2]
  Potency: 30.6 µM (active)
[3]
  Potency: inactive
[5]
  Potency: inactive

## CC(C)c1cc(-c2n[nH]c(=O)n2-c2ccc3c(ccn3C)c2)c(O)cc1O
[1]
  Potency: 0.385 µM (active)
[2]
  Potency: 0.243 µM (active)
[3]
  Potency: 0.306 µM (active)
[4]
  activity change, negative = inhibition: -96%

## Cc1ccc2nc(NCCN)c3ncc(C)n3c2c1
[1]
  Potency: 17.2 µM (active)
[2]
  Potency: 19.3 µM (active)
[14]
  Potency: 19.2 µM (active)
[15]
  Potency: 13.6 µM (active)

## COc1ccc(-c2oc3cc(OC)c(O)c(OC)c3c(=O)c2OC)cc1O
[1]
  Potency: inactive
[16]
  Potency: inactive
[3]
  Potency: inactive
